Rows were chosen to be rich in hits. Some 2.1% of all compounds tested hit in one or more screens of this group.
TDP-43 yeast inh = rescues yeast growth from TDP-43 toxicity | Potency, µM (doses to about 46.1 µM), without a hit: at the top dose growth rescue (activation), usual class: activators | TDP-43 expressing yeast growth rescue, BacTiter-Glo, 24 h | AID 652104 | 410,000 tested, 1.8% active; further: % of control where 0% means no effect; nearly all actives have a fitted effect of over 50% in size
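Readout is BacTiter-Glo luminescence of cell growth, so inhibitors register as activators. TDP-43-expressing yeast at OD600=0.02 in galactose medium, after raffinose pregrowth to mid-log, were incubated with compound for 24 hr at 30 deg C.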
FUS yeast rescue = suppressors of FUS proteinopathy in yeast; Potency, µM (series often up to 76.6 µM), usual class: activators; 390,000 tested, 0.24% active; S. cerevisiae FUS-expressing, growth rescue, OD600, 24 h;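 further: plate controls were DMSO vehicle for no effect and reference control for full effect; nearly all actives have a fitted effect of over 55% in size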
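Restored growth of FUS-toxic S. cerevisiae, read as 600 nm absorbance after 24 h at 30C in galactose medium (starting OD 0.005). Controls CP55940 and DMSO.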
Abeta yeast res = restores growth of yeast expressing A-beta42 peptide; Potency, µM (doses to about 46.1 µM), hits mostly activators; AID 1347071; yeast expressing A-beta42, growth rescue, OD600, 48 h; response scale: 0% DMSO, 100% iron-clioquinol control; 410,000 tested, 0.063% active; further: nearly all actives have a fitted effect of over 55% in size
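Growth rescue measured by 600 nm absorbance after 48 h yeast culture at 30 C with compound. Values normalized between DMSO and an equimolar ferric chloride plus clioquinol control.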
aSyn yeast inh = rescues yeast growth from alpha-synuclein toxicity; Yeast expressing alpha-synuclein, growth rescue, BacTiter-Glo, 24 h; Potency, µM (titrated, usually from 46.1 µM), inactives show top-dose growth rescue (activation), hits mostly activators; 370,000 tested, 0.14% active; AID 652106; further: % of control where 0% means no effect; nearly all actives have a fitted effect of over 65% in size
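Rescue of yeast growth: cells expressing toxic alpha-synuclein, induced in galactose at OD600 0.02, incubated with compound 24 h at 30 C. ATP luminescence quantified growth; inhibitors of toxicity appear as activators.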
The depositor's hits bear a star; [ ] = dose if it differs, or a comment. The call rests on the fitted dose curve; in most records, active means well fitted curve in the direction sought with a large enough effect; inconclusive means small, poorly fitted or top-dose-only effect, or another doubt; inactive means no such curve, though single readings can be large; an effect the other way counts as inactive or inconclusive. Potency means the concentration at half of the fitted maximal effect.

N#CCCCSc1nnnn1-c1cccc(Cl)c1 was read as TDP-43 yeast inh 22µM*, FUS yeast rescue inactive, Abeta yeast res inactive and aSyn yeast inh 3%.
For Cc1cccc(N2CCN(C(=O)CCNS(=O)(=O)c3ccc4c(c3)CCN4C(=O)C3CC3)CC2)c1C the results were TDP-43 yeast inh 15%, FUS yeast rescue 28µM*, Abeta yeast res inactive and aSyn yeast inh 11%.
Cc1onc(-c2c(Cl)cccc2Cl)c1CO/N=C(\C#N)c1c(Cl)cccc1Cl was read as TDP-43 yeast inh 11%, FUS yeast rescue inactive, Abeta yeast res inactive and aSyn yeast inh 13%.
For CC(Oc1ccc(F)cc1)C(=O)Nc1nc(-c2ccc(F)cc2)ns1 (stereo not drawn) the results were TDP-43 yeast inh inconclusive, FUS yeast rescue inactive and Abeta yeast res inactive.
For Cc1ccc(NC(=O)C2(C)CCCN(C(C)C)C2)cc1C (stereo not drawn) the results were TDP-43 yeast inh 12%, FUS yeast rescue inactive, Abeta yeast res inactive and aSyn yeast inh 0%.
`Cn1cc(-c2coc3c(C(=O)Nc4ccccc4)cccc23)cn1` gave TDP-43 yeast inh -3%, FUS yeast rescue inactive, Abeta yeast res inactive and aSyn yeast inh inconclusive.
`CCn1c(=O)c2cc(C(=O)NCCc3ccc(OC)c(OC)c3)sc2c2ccccc21` gave TDP-43 yeast inh -1%, FUS yeast rescue inactive and Abeta yeast res inactive.
O=C(CSc1ccccc1)OCC(=O)N1CCN(C(=O)c2ccco2)CC1 was read as TDP-43 yeast inh 11%, FUS yeast rescue inactive, Abeta yeast res inactive and aSyn yeast inh -3%.
For CC(OC(=O)c1cc(-c2cccnc2)nc2ccccc12)C(=O)Nc1ccc2ccccc2c1 (stereo not drawn) the results were TDP-43 yeast inh -7%, FUS yeast rescue 5.6µM*, Abeta yeast res inactive and aSyn yeast inh 9%.
`CCCCCCCCN1C(=O)[C@H](CC(=O)N2CCCCC2)C[C@@]2(C(=O)OC)CC(C)(C)CC=C12` gave TDP-43 yeast inh 8%, FUS yeast rescue inconclusive, Abeta yeast res inactive and aSyn yeast inh -36%.
For O=C(COC(=O)c1cccs1)Nc1ccccc1[N+](=O)[O-] the results were TDP-43 yeast inh 5%, FUS yeast rescue inactive, Abeta yeast res inconclusive and aSyn yeast inh -12%.
Screening COc1cccc(C(=O)N/N=C/C(Br)=C/c2ccccc2)c1 returned TDP-43 yeast inh 20µM*, FUS yeast rescue inactive, Abeta yeast res inactive and aSyn yeast inh 12%.
`O=c1[nH]c2ccc(Br)cc2c(-c2ccccc2)c1N1CCOCC1` gave TDP-43 yeast inh 11%, FUS yeast rescue inactive, Abeta yeast res inactive and aSyn yeast inh -1%.
For Cc1ccc(OCCOc2cccc(Br)c2)c([N+](=O)[O-])n1 the results were TDP-43 yeast inh 14µM*, FUS yeast rescue inactive, Abeta yeast res inactive and aSyn yeast inh 2%.
`CN(Cc1ccccc1)C(=O)c1ccc2nc([C@@H]3O[C@H](CO)[C@H](O)[C@H](O)[C@H]3O)[nH]c2c1` gave TDP-43 yeast inh -5%, FUS yeast rescue inactive, Abeta yeast res inactive and aSyn yeast inh 0%.
For O=C(NCc1ccc2c(c1)OCO2)c1ccc(COc2cccc(Cl)c2)o1 the results were TDP-43 yeast inh 14µM*, FUS yeast rescue inactive, Abeta yeast res inconclusive and aSyn yeast inh inconclusive.
`CC1(C)CC(=O)C(CC(=O)NC2CCCc3ccccc32)C(=O)C1` (stereo not drawn) gave TDP-43 yeast inh 25µM*, FUS yeast rescue inactive, Abeta yeast res inactive and aSyn yeast inh 0%.
C#CCONC(=O)c1cc(OCC(F)(F)F)ccc1OCC(F)(F)F was read as TDP-43 yeast inh 9%, FUS yeast rescue inactive, Abeta yeast res inactive and aSyn yeast inh -1%.
Screening O=C(CCc1ccccc1)NC1(Cc2ccccc2)CCN(CCCc2ccccc2)C1=O (stereo not drawn) returned TDP-43 yeast inh -34%, FUS yeast rescue inactive, Abeta yeast res inactive and aSyn yeast inh inconclusive.
`Cc1csc2nc(COc3ccc(NC(=O)c4ccccc4F)cc3)cc(=O)n12` gave TDP-43 yeast inh -1%, FUS yeast rescue inactive and Abeta yeast res inactive.
Screening O=C(O/N=C1\CCCc2ccccc21)c1cccs1 returned TDP-43 yeast inh 8.9µM*, FUS yeast rescue inactive, Abeta yeast res inactive and aSyn yeast inh -13%.
Screening CCCn1nc(NC(=O)C2CCCO2)c2cc3cc(C)ccc3nc21 (stereo not drawn) returned TDP-43 yeast inh 35µM*, FUS yeast rescue inactive, Abeta yeast res inactive and aSyn yeast inh -2%.
Screening CCOc1ccc(C2Nc3c(C)cccc3-c3cc(C)nn32)cc1 (stereo not drawn) returned TDP-43 yeast inh 11µM*, FUS yeast rescue inactive and Abeta yeast res inconclusive.
Screening CC1CCc2c(C(=O)NCCN3CCOCC3)csc2C1 (stereo not drawn) returned TDP-43 yeast inh -20%, FUS yeast rescue inactive, Abeta yeast res inactive and aSyn yeast inh -6%.
COc1ccc(C(=O)Nc2cc(C(=O)O)cc(C(=O)O)c2)cc1Cl was read as TDP-43 yeast inh -24%, FUS yeast rescue inactive, Abeta yeast res inactive and aSyn yeast inh -5%.
`Cc1cc(Cl)cc(C)c1OCC(=O)N1CCN(c2ncccn2)CC1` gave TDP-43 yeast inh 13µM*, FUS yeast rescue inactive, Abeta yeast res inactive and aSyn yeast inh 0%.
CSc1nnc2c(n1)c(C)nn2-c1cccc(C)c1 was read as TDP-43 yeast inh 13µM*, FUS yeast rescue inactive, Abeta yeast res inactive and aSyn yeast inh -9%.
`CCCCSc1ccc2nc(-c3ccc(C#N)cc3)cn2c1` gave TDP-43 yeast inh 11µM*, FUS yeast rescue inactive, Abeta yeast res inactive and aSyn yeast inh -12%.
Screening CC(Sc1nnnn1C)C(=O)Nc1ccc(Oc2ccccc2)cc1 (stereo not drawn) returned TDP-43 yeast inh 16µM*, FUS yeast rescue inactive, Abeta yeast res inactive and aSyn yeast inh 1%.
Screening CNC(=O)C[C@H]1C(=O)N(c2ccccc2)C[C@@H]1CSC returned TDP-43 yeast inh 24%, FUS yeast rescue inactive, Abeta yeast res inactive and aSyn yeast inh -3%.
Screening COC(=O)[C@@H]1C[C@@]2(O)[C@H](O)[C@H](O)[C@H](O)C[C@H]2N1Cc1ccc(-c2ccccc2)cc1 returned TDP-43 yeast inh 0%, FUS yeast rescue inactive, Abeta yeast res inactive and aSyn yeast inh 0%.
For Fc1ccccc1CSc1nnc(-c2ccccc2)o1 the results were TDP-43 yeast inh 11µM*, FUS yeast rescue inactive, Abeta yeast res inactive and aSyn yeast inh 0%.
COCCNc1nc(-c2cc(-c3ccccc3)on2)cc(C(C)C)n1 was read as TDP-43 yeast inh 16µM*, FUS yeast rescue inactive, Abeta yeast res inactive and aSyn yeast inh -12%.
For CCC(Sc1nc2ccsc2c(=O)n1Cc1ccc(C(=O)O)cc1)C(=O)Nc1ccc(Cl)cc1 (stereo not drawn) the results were TDP-43 yeast inh 21%, FUS yeast rescue 35µM*, Abeta yeast res inactive and aSyn yeast inh -3%.
COc1ccc2c(c1)CC(NC(=O)Nc1c(C)cc(C)cc1C)CO2 (stereo not drawn) was read as TDP-43 yeast inh -5%, FUS yeast rescue inactive and Abeta yeast res inactive.

Bioassay records deposited in PubChem by National Center for Advancing Translational Sciences (NCATS).
